Reference: ChEMBL document CHEMBL3988442, “University of Dundee, Small-Polar-MMV Screening Library” (2021)
Among all 48,000 compounds or so, about 13,000 (27%) showed an effect of 50% or more. Some of the results follow.

Test system: Wolbachia pipientis
Experiment: Anti-Wolbachia Cell-Based Screen
Type: functional
Parameters: scale not given: in the data most compounds retested in dose-response had high values
Settings: 5 µM

| Structure (SMILES) | Percent Effect [%] |
| --- | --- |
| CC(C)N1CCC2(CC1)C(=O)N(CCN(C)C)c1ccccc12.O=C(O)C(F)(F)F.O=C(O)C(F)(F)F | 103.6 |
| O=C(O)C(F)(F)F.O=C(O)C(F)(F)F.O=C1N(c2cccnc2)CCC12CCCN(Cc1ccoc1)C2 (stereo not drawn) | -1.124 |
| CC[C@H](C)[C@@H](CO)NC(C)Cc1ccc(Cl)cc1 (stereo partly drawn) | 125.5 |
| CN(Cc1nc(C2CC2)no1)C(=O)CN1CC(c2ccccc2)CC1=O (stereo not drawn) | -16.31 |
| Cc1noc(C)c1CN1CCOCC12CCN(c1nccs1)CC2.O=C(O)C(F)(F)F | 98.18 |
| O=C(O)C(F)(F)F.O=C(O)C(F)(F)F.O=C1CC2(CCN(Cc3cccnc3)C2)CN1c1cncnc1 (stereo not drawn) | -5.386 |
| c1cnc(N2CCOCC3(CNCCO3)C2)nc1 (stereo not drawn) | -30.03 |
| COc1ncccc1CN1CC[C@H]2O[C@@H](c3nnc(C)o3)CC[C@H]21 | -10.73 |
| CCCN1CCN(C(=O)Cc2nc(-c3ccco3)oc2C)CC1 | 1.326 |
| Cc1csc([C@@H]2C[C@@H]3CCN(Cc4cc(C)on4)C[C@H]3O2)n1 | 98.39 |
| COc1c(CNCCc2c[nH]c3cc(F)ccc23)c(C)nn1C | 86.39 |
| NC(=O)CN1CCCN(C(=O)Cc2ccc3ccccc3c2)CC1 | -1.177 |
| O=C(c1ccoc1)N1CCO[C@@H]2CNC[C@@H]21 | 113.2 |
| Cc1cnc(N2CCCC3(CCCN3CC(=O)N(C)C)C2)nc1.O=C(O)C(F)(F)F (stereo not drawn) | -1.71 |
| N#Cc1ccc(NCCc2n[nH]c(=O)[nH]2)cc1Cl | -5.304 |
| CCc1noc(CN(C)CCC(=O)Nc2ccc(C#N)c(Cl)c2)n1 | 4.268 |
| CN1CCc2c(CNC(=O)c3nccn3C)cncc2C1.Cl.Cl.Cl | 16.49 |
| COc1ccc(C(=O)N2CCOC3(CNCCOC3)C2)c(OC)n1 (stereo not drawn) | -6.762 |
| COCc1cncc2c1CCN(Cc1ccccn1)C2.O=C(O)C(F)(F)F.O=C(O)C(F)(F)F.O=C(O)C(F)(F)F | 9.224 |
| Fc1cnc(N2CCN3C[C@H](Oc4cccnc4)C[C@H]3C2)nc1.O=C(O)C(F)(F)F.O=C(O)C(F)(F)F.O=C(O)C(F)(F)F | 90.39 |

| Structure (SMILES) | Percent Effect [%] |
| --- | --- |
| CN(C(=O)Cc1ccn(C)c1)C1CCCN(C2Cc3ccccc3C2)C1 (stereo not drawn) | -11.39 |
| CC(C)(C)n1cc(C2=CCN(CCc3ccccn3)CC2)cn1 | 15.47 |
| CN(C)[C@@H]1CN(C(=O)Cc2ccc(F)cc2)[C@@H]2CCCO[C@H]12.O=C(O)C(F)(F)F | 85.9 |
| Cc1noc([C@H]2C[C@H]3OCC[C@H]3N(Cc3ccncc3)C2)n1 | 9.305 |
| CN1CCN2C(=O)N(C3CCCCC3)C[C@H]2C1 | -7.779 |
| CCN1CCC2(COCc3cnc(NCC4CC4)nc32)C1.O=C(O)C(F)(F)F (stereo not drawn) | -6.306 |
| Cc1cc(C)c(CNc2ncnc3ccccc23)c(=O)[nH]1 | 14.2 |
| CCn1ccnc1CN1CCCN(C(=O)Cc2ccc(C)nc2)CC1 | -2.19 |
| O=C(O)C(F)(F)F.O=C(O)C(F)(F)F.c1cnc(NC[C@H]2OC[C@@H]3CCN(Cc4ccsc4)C[C@@H]32)nc1 | 103.6 |
| COCCN1CCN(Cc2ccncc2)c2ncccc2C1.O=C(O)C(F)(F)F.O=C(O)C(F)(F)F.O=C(O)C(F)(F)F | -7.245 |
| CN(C)C(=O)CN1CCO[C@H]2CN(c3ccccn3)C[C@H]21 | -17.61 |
| Cc1ccccc1-n1cc(C2=CCN(CCN3CCOCC3)CC2)cn1 | -7.999 |
| COc1cc(N2CCC[C@]3(C(=O)O)CN(C(C)C)C[C@@H]3C2)ncn1.O=C(O)C(F)(F)F | 8.121 |
| CN1CC[C@@H]2OC[C@H](C(=O)N(C)Cc3ccccn3)C[C@@H]2C1.O=C(O)C(F)(F)F.O=C(O)C(F)(F)F | 91.38 |
| O=C(N[C@H]1COC[C@@H]1N1CCCC1)c1c[nH]nc1C1CCCCC1 | 3.503 |
| Cc1noc(C)c1CN1CC2(CCCCN2C)CC1=O.O=C(O)C(F)(F)F (stereo not drawn) | -9.804 |
| Cc1cccc(-n2nnnc2C2(NCc3ccco3)CCCCC2)c1 | 79.56 |
| O=C1[C@@H]2CCN(Cc3ccoc3)C[C@@H]2OCCN1c1cccnc1 | 8.449 |
| COCC1CC2(CCN(c3ccc(C)nn3)CC2)CN1C(C)C.O=C(O)C(F)(F)F (stereo not drawn) | 99.94 |
| COCc1cncc2c1CCN(Cc1cccs1)C2.O=C(O)C(F)(F)F.O=C(O)C(F)(F)F | 82.87 |

| Structure (SMILES) | Percent Effect [%] |
| --- | --- |
| CCc1nc(CN2CCCN(C(=O)Cc3cccs3)CC2)cs1 | -3.679 |
| Cc1cccc(CN2CC[C@@H]3[C@@H]2CCN3C(=O)c2ccno2)n1.O=C(O)C(F)(F)F.O=C(O)C(F)(F)F | -0.9424 |
| Cl.O=C(C1CCC1)N1CCC2(CCNCC2)C1 | -22.91 |
| CC(C)(C)n1cc(C(=O)NCCN2CCOCC2)c2cccnc21 | 135 |
| CCN1C[C@@H]2CN(c3cc(OC)ncn3)CCC[C@]2(C(=O)O)C1.O=C(O)C(F)(F)F | -1.589 |
| CC(C)N(C)Cc1cncc2c1CCN(Cc1cccs1)C2.Cl.Cl.Cl | 94.28 |
| COc1cccc(CN2CCN3C(=O)NC[C@H]3C2)n1 | 7.899 |
| Cc1noc(C)c1CN1C[C@H]2CNC[C@H]2C1 | 94.55 |
| Cc1ccc(N2CCO[C@H]3CN(Cc4ccccn4)C[C@H]32)nn1.O=C(O)C(F)(F)F.O=C(O)C(F)(F)F.O=C(O)C(F)(F)F | -12.44 |
| CCN1CCN(C(=O)Cc2ccc(S(=O)(=O)C(F)F)cc2)CC1 | -2.606 |
| CC(C)=CCN1C[C@H]2CC[C@@H]1CN(S(=O)(=O)c1cccnc1)C2 | -24.05 |
| CCn1ccnc1CN1CCCN(C(=O)Cc2ccc(F)cc2)CC1 | 115.9 |
| COCCN1CCN(Cc2ccco2)Cc2ccc(C)nc21.O=C(O)C(F)(F)F.O=C(O)C(F)(F)F | -4.487 |
| Cc1cnc(N2CCCC3(CCCN(C)C3)C2)nc1 (stereo not drawn) | -6.547 |
| Cc1ccc2c(n1)N(C)CCN(CCN1CCCC1)C2.O=C(O)C(F)(F)F.O=C(O)C(F)(F)F.O=C(O)C(F)(F)F | 31.59 |
| CC[C@@H]1N(Cc2ccncc2)CCC[C@]12CCC(=O)N2C.O=C(O)C(F)(F)F.O=C(O)C(F)(F)F | 105.4 |
| Cc1noc(C)c1CN1CC[C@@H]2O[C@H](COCC3CC3)CC[C@@H]21.O=C(O)C(F)(F)F | 3.642 |
| CNc1nc(C(=O)N2C[C@@H]3CCN(C)[C@@H]3C2)cs1 | 2.53 |
